High-throughput results (PubChem BioAssay)
Compounds with a hit are over-represented: about 8.9% of the library has one in this group of screens.
12-hLO inh: inhibitors of human 12-lipoxygenase (ALOX12); P18054; purified 12-hLO, xylenol orange hydroperoxide absorbance; Potency, µM (highest dose often 57.1 µM), for the others: top-dose activity change, negative = inhibition, most hits filed as inhibitors; 150,000 compounds, 0.12% hits; further: potency means the concentration at half of the fitted maximal effect; nearly all actives have a fitted effect of over 55% in size
Target sequence (P18054 whole entry, looked up): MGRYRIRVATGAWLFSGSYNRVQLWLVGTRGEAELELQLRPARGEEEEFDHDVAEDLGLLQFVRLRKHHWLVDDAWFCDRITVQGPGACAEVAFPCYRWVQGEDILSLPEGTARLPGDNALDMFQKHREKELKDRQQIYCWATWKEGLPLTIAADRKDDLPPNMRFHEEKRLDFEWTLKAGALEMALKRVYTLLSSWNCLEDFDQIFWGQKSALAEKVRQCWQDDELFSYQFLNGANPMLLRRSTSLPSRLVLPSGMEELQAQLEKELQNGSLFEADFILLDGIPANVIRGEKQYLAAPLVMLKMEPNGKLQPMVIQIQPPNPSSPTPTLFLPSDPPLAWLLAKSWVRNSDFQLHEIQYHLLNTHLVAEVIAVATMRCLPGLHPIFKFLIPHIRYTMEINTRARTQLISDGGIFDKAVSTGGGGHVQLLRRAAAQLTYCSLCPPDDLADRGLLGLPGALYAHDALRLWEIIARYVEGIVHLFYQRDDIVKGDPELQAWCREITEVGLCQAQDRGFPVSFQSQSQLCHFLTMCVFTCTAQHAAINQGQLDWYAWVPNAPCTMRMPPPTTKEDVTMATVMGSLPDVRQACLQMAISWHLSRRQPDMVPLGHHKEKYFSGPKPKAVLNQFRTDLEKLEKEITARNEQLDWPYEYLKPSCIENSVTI
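150 nM 12hLO, 25 mM Hepes pH 7.0 + 0.01% Triton X-100; cpd preinc 15 min RT; 40 uM arachidonic acid, 30 min RT; Fe-XO 30 min; A573/A405 ratio as read-out.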
IMPase cell inh: IMPase inhibition in cells; P97697; CHO-M1 cells, IP1 accumulation, HTRF TR-FRET ratio; inhibition (IP1 accumulation), % at 46.1 µM; 120,000 tested, under 10 active; active means well fitted curve in the direction sought with a large enough effect in the signal ratio, not every such curve was filed as active; inconclusive means small, poorly fitted or top-dose-only effect, or a change in a side signal; inactive means no such curve, though single readings can be large or run the other way; the % refers to the signal ratio;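 further: cells stimulated with carbachol in lithium chloride buffer; plate controls were DMSO basal wells for no effect and reference inhibitor wells for full effect; higher means more IMPase inhibition seen as more IP1 and lower FRET ratio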
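CHO-M1 cells (CHO stably expressing M1 receptor), compound up to 46 uM final, stimulated with carbachol (50 uM as added) in buffer with 50mM LiCl, pH 7.4, 30 min at 37C. Cytosolic IP1 read by TR-FRET; AC50 from Hill fits.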
NPSR antagonist: neuropeptide S receptor (human) antagonism, cAMP; 220,000 compounds, 1% hits; Potency, µM (doses to about 38.3 µM), for inactives: at the top dose activity change, negative = inhibition, hits mostly inhibitors; CHO-NPSR cells, cAMP TR-FRET, antagonist mode; AID 1461; Q6W5P4; further: potency means the concentration at half of the fitted maximal effect; nearly all actives have a fitted effect of over 50% in size
HPGD block: HPGD (human) dehydrogenase inhibition; 150,000 compounds, 4.3% hits; purified HPGD, NADH fluorescence kinetic, PGE2 substrate; AID 894; Potency, µM, inactives show top-dose activity change, negative = inhibition, most hits filed as inhibitors; P15428; active means well fitted inhibition curve with a large enough effect, not every such curve was filed as active; inconclusive means small, poorly fitted or top-dose-only effect, or another doubt; inactive means no such curve, though single readings can be large or run the other way; further: potency means the concentration at half of the fitted maximal effect
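20 nM HPGD preincubated 15 min at room temperature with compound in 50 mM Tris-HCl pH 8, 0.01% Tween 20. Started with 1 mM NAD+ and 30 uM prostaglandin E2; NADH fluorescence (360/450 nm) read 5 times over 30-s intervals, last minus first.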
ALDH1A1 inh: ALDH1A1 (human) enzyme inhibition | P00352 | Purified ALDH1A1, NADH fluorescence, propionaldehyde substrate | Potency, µM (top dose mostly 75.3 µM), for the others: at the highest dose activity, negative = inhibition, usual class: inhibitors | 220,000 compounds, 7.3% hits; active means well fitted inhibition curve with a large enough effect, not every such curve was filed as active; inconclusive means small, poorly fitted or top-dose-only effect, or another doubt; inactive means no such curve, though single readings can be large or run the other way;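 further: potency means the concentration at half of the fitted maximal effect; plate controls were no enzyme wells and a reference inhibitor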
IMPase Li cell: cell-permeable IMPase inhibitors with lithium potentiation | CHO-M1 cells, IP1 TR-FRET (IP-One), carbachol + lithium | 210,000 compounds, 0.35% hits | Potency, µM (highest dose often 59.4 µM), inactives show top-dose activity, negative = IMPase inhibition, usual class: inhibitors | AID 1457;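 further: IP1 builds up when IMPase is blocked and the TR-FRET signal falls; potency means the concentration at half of the fitted maximal effect; plate controls were basal vehicle for no effect and high inhibitor control for full effect; nearly all actives have a fitted effect of over 50% in size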
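CHO-M1, 2000 cells/well, 16–30 h culture; cpd + low Li+, 30 min 37C; lysis with d2-IP1/Eu-anti-IP1 Ab, 10 min RT; TR-FRET 665/620 ratio and 620 channel; AC50 via Hill.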
The depositor's hits bear a star; ? = inconclusive; · = no result shown; [ ] = remark or other dose. Unless noted, the call rests on the fitted dose curve; in most records, active means well fitted curve in the direction sought with a large enough effect; inconclusive means small, poorly fitted or top-dose-only effect, or another doubt; inactive means no such curve, though single readings can be large; an effect the other way counts as inactive or inconclusive. Unless noted, on the % scale 0 is the no-effect control and ±100 the full control effect.

SMILES | 12-hLO inh | IMPase cell inh | NPSR antagonist | HPGD block | ALDH1A1 inh | IMPase Li cell
Cc1cc(=O)[nH]c(SCc2nc3ccccc3n2Cc2ccccc2)n1 | -4% | 0 | -23%[46.1 µM] | 28µM* | 1% | 4%[38.3 µM]
O=C(C[n+]1cc2ccccc2c2ccccc21)c1ccccc1 | -5% | 12 | -7%[46.1 µM] | ? | ? | 68%[38.3 µM]
COc1cc(C(=O)ON=C2C=C(C)C(=O)C(C)=C2)cc(OC)c1OC | -4% | · | -13% | -15% | -3% | 0%
CCOc1cccc(/C=C2\NC(=S)N(c3ccccc3)C2=O)c1O | · | · | 35% | · | 20µM* | ·
CSc1ccccc1C(=O)N1CCN(c2cccc(Cl)c2)CC1 | · | · | -44% | · | -1% | 13%
CN(C)CC(=O)N1CCc2ccccc2C1 | · | · | 15% | · | -5% | -2%
Cc1ccc(-c2nnc(SCC(=O)N3CCOCC3)nc2-c2ccc(C)cc2)cc1 | -11% | 9 | ? | 18µM* | ? | -3%[38.3 µM]
CCCCCCN(C(=O)CCCCCN1C(=O)NC(c2ccc3ccccc3c2)C(C(=O)OCc2ccccc2)=C1C)C(C(=O)NCCCC)c1ccc(OCC(=O)OC)c(C(=O)OC)c1 (stereo unspecified) | -3% | · | · | -12% | -8% | 4%
O=C(CCC1CCCN(C(=O)c2cccs2)C1)N1CCN(c2ccccn2)CC1 (stereo unspecified) | · | · | -1% | · | -4% | 5%
CCNC(=S)Nc1cc(OC)c(NC(=O)c2ccco2)cc1OC | · | · | 8% | · | 4% | 7%
Nc1ccccc1N=c1ssnc1Cl | · | · | 0% | · | ? | -4%
CCc1ccc(C(=O)/C=C/c2ccc([N+](=O)[O-])o2)cc1 | ? | -2 | ? | -24% | 3.5µM* | 29%[38.3 µM]
S=c1[nH]cc(-c2ccccc2)n1-c1cccc(Cl)c1 | -11% | · | -2% | ? | ? | 3%
CC(=O)Nc1ccc(S(=O)(=O)NCC2CCC(C(=O)N3CCCCCC3)CC2)cc1 (stereo unspecified) | 4% | 1 | -12%[46.1 µM] | 7.1µM* | 22µM* | -10%[38.3 µM]
COc1cc(NC2c3ncccc3C(=O)N2Cc2ccco2)cc(OC)c1 (stereo unspecified) | -9% | 3 | ? | -17% | 16µM* | 20%[38.3 µM]
CCOC(=O)c1sc(=S)n(C)c1NC(=O)c1ccccc1Cl | -1% | 8 | -9%[46.1 µM] | 28µM* | 32µM* | 6%
COc1ccc(NC(=S)NCCSc2ccc(Cl)cc2)c(OC)c1 | ? | 2 | -22%[46.1 µM] | 16µM* | 20µM* | 25%
CCOC(=O)c1ccc(N=C2C(=S)N(c3ccc(C(=O)OCC)cc3)C(=N)N2/N=C/c2ccccc2)cc1 | -5% | 10 | -17% | 22µM* | 2µM* | 25%
CCS(=O)(=O)n1nc(-c2ccco2)nc1SC | 0% | ? | -11%[46.1 µM] | 8.9µM* | 22µM* | -13%[38.3 µM]
COc1ccc(NC(=O)C2=C(C)NC(=S)NC2c2ccc(O)c(OC)c2)cc1 (stereo unspecified) | · | · | -9% | · | ? | 3%
Cc1ccc(/C=N/n2c(C3CCCCC3)n[nH]c2=S)o1 | -1% | · | 5% | 28µM* | ? | 6%
Cc1ccnc(NC(=O)CCC(=O)N(CC(=O)NCc2ccccc2)Cc2cccs2)c1 | · | · | -16% | · | 16µM* | 2%
Cc1cccc(-n2c(-c3ccco3)nc3nc4ccccc4nc32)c1 | 3% | -4 | -2%[46.1 µM] | ? | ? | -2%
CCOc1cc(N2CCOCC2)c(OCC)cc1NC(=O)CC12CC3CC(CC(C3)C1)C2 | -2% | 0 | 10µM* | -16% | 4.5µM* | 47%[38.3 µM]
CC(=O)Nc1nnc(CSCc2ccccc2F)s1 | · | · | -5% | · | 0% | ·
SMILES | 12-hLO inh | IMPase cell inh | NPSR antagonist | HPGD block | ALDH1A1 inh | IMPase Li cell
O=C(CO/N=C/c1ccccc1OC(F)F)N1CCc2ccccc21 | -2% | · | 15% | -10% | 16µM* | 4%
COc1ccc(OC)c(NC(=O)CSc2ncccc2C(=O)O)c1 | -1% | 0 | 3%[46.1 µM] | 13µM* | ? | 7%[38.3 µM]
CN(Cc1ccccc1)c1oc(COc2ccccc2F)nc1C#N | -6% | 11 | -20%[46.1 µM] | -22% | ? | 18%[38.3 µM]
CCN(CC)C(=O)CSc1nc2c(sc(=S)n2CC)c(=O)n1-c1ccccc1 | 1% | 10 | -28%[46.1 µM] | -4% | ? | -10%[38.3 µM]
COc1ccccc1OCc1nc(C#N)c(NCc2ccco2)o1 | 1% | 4 | -2%[46.1 µM] | -16% | -4% | 25%[38.3 µM]
Cc1cc(SCCC(=O)O)nc2ccccc12 | 1% | ? | 14%[7.67 µM] | -21% | -13% | 11µM*
COC(=O)C1=C(C)N(Cc2ccccc2)c2c(C(=O)OC)c(C(=O)OC)c(C(=O)OC)c(=O)n2C1c1ccccc1 (stereo unspecified) | · | · | · | · | -7%[13.5 µM] | ·
CCOc1ccc(C(=O)N2CCCC2)cc1 | -1% | 2 | 6% | 7.9µM* | -1% | 2%
Cc1ccc(SCC(=O)Nc2ccc(-c3nnc(-c4ccco4)o3)cc2)cc1 | -2% | 2 | -17%[46.1 µM] | -14% | -5% | -2%[38.3 µM]
CCOC(=O)c1c(CSc2ccsc2)n(C)c2cc(Br)c(O)c(CN(C)C)c12 | · | · | 13µM* | · | · | ·
CN(/N=C/c1ccc(O)cc1O)c1ncc(C(F)(F)F)cc1Cl | · | · | 10%[7.67 µM] | · | · | ·
CCOC(=O)c1c(N)sc2c1CCC(CC)C2 (stereo unspecified) | -24% | -10 | 0%[46.1 µM] | ? | ? | 17%[38.3 µM]
Cc1cc(C)n(CC(O)CN(c2cccc([N+](=O)[O-])c2)S(=O)(=O)c2ccccc2)n1 (stereo unspecified) | · | · | 8% | · | 1% | 2%
Cc1ccc(NCCC(=O)c2cccs2)cc1Cl | -5% | 0 | 6%[46.1 µM] | -7% | 2.5µM* | -2%
CCC1CCCCN1C(=O)CSc1nnc(-c2c[nH]c3ccccc23)o1 (stereo unspecified) | -1% | 8 | ? | -20% | 13µM* | -6%[38.3 µM]
O=C(NCc1ccc2c(c1)OCO2)c1ccc(CSCc2cccc(Cl)c2)o1 | -7% | · | -11% | -23% | -6% | 2%
Cn1c(=O)c2c(nc(CN3CCOCC3)n2CCc2ccccc2)n(C)c1=O | -6% | 0 | -25%[46.1 µM] | -5% | 7.1µM* | -8%[38.3 µM]
N#CC(=C=[N-])C1=C(C#N)C(c2ccccc2F)C([n+]2ccccc2)C(O)(C2CC2)N1 (stereo unspecified) | -7% | ? | ? | -6% | 1% | 13µM*
C[C@H](NC(=O)c1nc[nH]c1C(=O)NC1CCN(C(=O)OC(C)(C)C)CC1)C(=O)OC(C)(C)C | · | · | 21% | · | ? | 0%
COc1ccc(N(CC(=O)NCc2ccco2)S(C)(=O)=O)cc1 | -2% | -8 | -4%[46.1 µM] | -7% | 2% | -15%[38.3 µM]
